Out of some 310,000 compounds screened, about 17,000 (5.5%) were called active. Another 11% or so got no clear call; they are omitted. The calls are words filed in the database; no cut-off is given here. The sample as a whole holds a higher share of actives than the screen did.
Molecular target: T1, Nuclear receptor ROR-gamma (Mus musculus) (UniProt P51450)
T1 sequence (whole entry): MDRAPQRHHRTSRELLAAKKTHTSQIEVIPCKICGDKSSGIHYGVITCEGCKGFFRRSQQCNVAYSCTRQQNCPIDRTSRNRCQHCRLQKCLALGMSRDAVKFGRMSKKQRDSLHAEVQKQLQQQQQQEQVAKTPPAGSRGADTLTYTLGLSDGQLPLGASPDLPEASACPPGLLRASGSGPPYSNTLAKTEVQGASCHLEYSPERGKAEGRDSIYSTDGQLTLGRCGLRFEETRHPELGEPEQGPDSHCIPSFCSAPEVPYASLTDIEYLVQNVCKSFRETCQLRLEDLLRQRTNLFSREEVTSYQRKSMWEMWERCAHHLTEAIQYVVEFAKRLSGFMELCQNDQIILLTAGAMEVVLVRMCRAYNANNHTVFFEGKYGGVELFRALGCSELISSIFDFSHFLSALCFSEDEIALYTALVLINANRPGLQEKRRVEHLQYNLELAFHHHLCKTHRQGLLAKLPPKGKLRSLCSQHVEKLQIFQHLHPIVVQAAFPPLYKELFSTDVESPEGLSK
Experiment: qHTS for inhibitors of ROR gamma transcriptional activity.
Assay type: functional

Potency, active:
COc1ccccc1/C=C/C(=O)c1cccs1 25.1 µM
O=C(/C=C/c1ccc(Cl)cc1)c1cccs1 15.8 µM
c1ccc(-n2ncc3c(NCc4cccnc4)ncnc32)cc1 501 µM

Reference: ChEMBL document CHEMBL1201862, “PubChem BioAssay data set” (2004)
